Bioassay records from PubChem BioAssay.
HT1080 IDH1KD tx: qHTS for induction of synthetic lethality in tumor cells producing 2HG: qHTS for the HT-1080-IDH1KD cell line; Potency, µM (doses to about 46.1 µM), inactives show at the highest dose activity, negative = toxicity, usual class: cytotoxic; 2% of 360,000 active; HT-1080 IDH1 knockdown viability, ATP luminescence, 48 h;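 further: potency means the concentration at half of the fitted maximal effect; 0% = DMSO wells and -100% = cell-free medium wells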
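After a 2 h attachment period, IDH1KD HT-1080 cells took pin-transferred compound for 48 h at 37 °C; ATP-based luminescence after 10 min room-temperature reagent incubation reported viability.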
TDP1 cell CPT: qHTS for Inhibitors of human tyrosyl-DNA phosphodiesterase 1 (TDP1): qHTS in cells in presence of CPT | chicken DT40 Tdp1-/-;hTDP1 cells + 20 nM CPT, ATP luminescence, 48 h | 12% of 420,000 active | Potency, µM (titrated, usually from 46.2 µM), inactives show top-dose activity change, negative = growth inhibition, actives largely listed as inhibitors; further: potency means the concentration at half of the fitted maximal effect; nearly all actives have a fitted effect of over 55% in size
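Chicken DT40 Tdp1-/- cells stably complemented with human TDP1 were seeded at 400 cells/well in medium containing 20 nM camptothecin, exposed to pin-transferred compounds, and grown at 37 °C for at least 48 hr. Viability was read as ATP luminescence.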
HT1080-NT tox: qHTS for induction of synthetic lethality in tumor cells producing 2HG: qHTS for the HT-1080-NT fibrosarcoma cell line; 1.6% of 360,000 active; Potency, µM (top dose mostly 46.1 µM), without a hit: at the highest dose activity, negative = less viability, actives largely listed as cytotoxic; HT-1080-NT fibrosarcoma viability, CellTiter-Glo ATP luminescence, 48 h;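 further: NT is the 2HG producing partner of a matched IDH1 knockdown line; potency means the concentration at half of the fitted maximal effect; 0% = DMSO-treated cells and -100% = media-only wells without cells; nearly all actives have a fitted effect of over 55% in size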
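Viability of the 2HG-overproducing fibrosarcoma line after 48 hours of compound exposure at 37 degrees C was determined by luminescence with CellTiter-Glo, and concentration-effect curves were then fitted and categorized.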
TDP1 cell noCPT: qHTS for Inhibitors of human tyrosyl-DNA phosphodiesterase 1 (TDP1): qHTS in cells in absence of CPT. DT40 Tdp1-/- hTDP1 cells, no CPT, ATP luminescence, 48 h. Potency, µM (titrated, usually from 46.2 µM), for inactives: at the highest dose activity change, negative = growth inhibition, usual class: inhibitors. 15% of 420,000 active. AID 686978, 2013; further: potency means the concentration at half of the fitted maximal effect; nearly all actives have a fitted effect of over 55% in size
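DT40 Tdp1-/-;hTDP1 cells, no CPT (DMSO vehicle only), 400 cells/well; compounds pin-transferred; ≥48 hr, 37 °C; CellTiter-Glo 30 min RT dark, luminescence read.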
IL1B secr inh: qHTS for Inhibitors of Inflammasome Signaling: IL-1-beta AlphaLISA Primary Screen; THP-1 LPS/ATP IL-1B secretion, AlphaLISA, 16 h; stronger effect = lower value; activity change, % at 57.5 µM; 4.7% of 360,000 active; in the data active means activity change below about -50%; inconclusive means mostly about -30% to -49%
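Secreted IL-1B measured by AlphaLISA bead assay after 16 h compound exposure of THP-1 cells; compounds (final up to 57.5 uM) added 1 h before LPS (250 ng/mL) and ATP (1.25 mM) stimulation; lower signal means less secretion.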
Numbers without * were called inactive; ? = inconclusive; · = not tested or not shown; [ ] = another dose, or the depositor's remark. Shown are actives, neighbours in structure and some others; about 19% of the full set was active somewhere. Unless noted, the call rests on the fitted dose curve; in most records, active means well fitted curve in the direction sought with a large enough effect; inconclusive means small, poorly fitted or top-dose-only effect, or another doubt; inactive means no such curve, though single readings can be large; an effect the other way counts as inactive or inconclusive. Unless noted, on the % scale 0 is the no-effect control and ±100 the full control effect.

SMILES	HT1080 IDH1KD tx	TDP1 cell CPT	HT1080-NT tox	TDP1 cell noCPT	IL1B secr inh
CC(C)C[C@H](NC(=O)c1nc[nH]c1C(=O)N[C@@H](CCCCN)C(=O)OC(C)(C)C)C(=O)OC(C)(C)C	13%	?	11%	?	-8
C[C@H](NC(=O)c1nc[nH]c1C(=O)NCC(=O)OCc1ccccc1)c1ccccc1	-1%	?	0%	18µM*	3
CN1CCN(C2=C(Cl)C(=O)c3ccccc3C2=O)CC1	?	2.3µM*	?	2.6µM*	-104*
Cc1cc(Nc2ccccc2)nc(NCc2ccccc2)n1	23µM*	8.2µM*	?	4.1µM*	-88*
CCOCCOC(=O)c1[nH]c2c(c1C)C(=O)CC(c1cccs1)C2 (centres undefined)	0.46µM*	1µM*	0.46µM*	0.82µM*	45
Cc1ccc(Cl)cc1NC(=O)C1CCCN(S(C)(=O)=O)C1 (centres undefined)	1%	8%	2%	7%	31
CCC(C)C(NC(=O)C(C)NC(=O)CNC(=O)CNC(=O)OCc1ccccc1)C(=O)OC (centres undefined)	14%	-11%	8%	-10%	22
CN(CCc1cn[nH]c1)Cc1nc(Cc2ccccc2F)no1	6%	-11%	9%	21%	-3
COc1ccc(Oc2nc3c(c(=O)n(C)c(=O)n3C)n2Cc2ccc(Cl)cc2Cl)cc1	·	?	·	21µM*	·
COc1ccccc1C1C=C(c2ccc(F)cc2)Nc2nc(-c3ccc(Cl)cc3)nn21 (centres undefined)	·	21µM*	·	16µM*	·
Cn1c(=O)c(-c2cccc(Cl)c2)nc2cncnc21	·	9%	·	-27%	·
Cc1ccc(N(CCC#N)C(=O)CN2C(=O)NC(Cc3ccccc3)C2=O)cc1 (centres undefined)	5%	13%	0%	3%	-6
Cc1ccc(C(=O)NCCc2ccc(S(N)(=O)=O)cc2)o1	12%	10%	?	1%	2
O=c1n(Cc2ccccc2Cl)c2sc3c(c2c2ncnn12)CCCC3	0%	?	-4%	?	-14
COc1cccc(CCNC(=O)c2c(O)nc3c(C)cccn3c2=O)c1	·	18µM*	·	?	·
COc1ccc(Cl)cc1NC(=O)CN(C)C(=O)CCCNC(=O)c1ccc(Cl)cc1	-16%	?	-14%	?	-2
CCOC(=O)C1(CCOC)CCN(Cc2ccc(COC)o2)CC1	2%	0%	-4%	-29%	10
Cc1cc(N2CCC(C)CC2)nc(NCc2ccccc2)n1	0%	?	-1%	16µM*	-90*
COc1cc(OC)c(N(C)S(=O)(=O)c2cccc(C(=O)NC(C)C3CC4CCC3C4)c2)cc1Cl (centres undefined)	-2%	18µM*	4%	23µM*	18
COc1cc(N)c(C(=O)c2nccc3cc(OC)c(OC)cc23)cc1OC	-5%	10%	-5%	-20%	6
CCc1ccc(-c2cc(C)no2)cc1S(=O)(=O)N1CCN(C(=O)c2ccco2)CC1	-10%	0%	-27%	21µM*	-19
CCc1ccccc1OCC(=O)Nc1cc(S(=O)(=O)N(CC)CC)ccc1N1CCOCC1	-6%	21µM*	0%	16µM*	0
O=C(Nc1nc(-c2ccccn2)cs1)c1ccc(F)c(S(=O)(=O)N2CCOCC2)c1	?	1.5µM*	?	0.58µM*	140
C[C@H]1CN([C@@H](C)CO)C(=O)CCCn2nncc2CO[C@@H]1CN(C)Cc1cccc(C(F)(F)F)c1	-4%	21µM*	-3%	23µM*	11
O=C(CCN1C(=O)/C(=C\c2ccccc2)SC1=S)N1CCCCC1	?	9.2µM*	-1%	10µM*	-100*
SMILES	HT1080 IDH1KD tx	TDP1 cell CPT	HT1080-NT tox	TDP1 cell noCPT	IL1B secr inh
O=C1C2CCC(C2)C1CN1CCOCC1 (centres undefined)	2%	-9%	0%	-13%	-13
CCOc1ccc(NC(=O)Nc2ccc3nccnc3c2)cc1	-9%	?	-6%	15µM*	-13
Cc1ccc(CSc2ccc(C(=O)N3CCOCC3)cc2[N+](=O)[O-])cc1	11%	-2%	24%	12%	0
COc1c(S(=O)(=O)N2CCN(C)CC2)ccc(Cl)c1Cl	-6%	-7%	-12%	-13%	-11
COC(=O)c1sc(NC(=O)c2ccc([N+](=O)[O-])o2)c(C#N)c1C	-3%	9.2µM*	0%	6.5µM*	?
COc1cccc(-c2cc(C(F)(F)F)n3ncc(C(=O)N4CCc5ccccc5C4)c3n2)c1	16%	16µM*	25%	18µM*	-9
COc1ccc(C)cc1NC(=O)Cn1c(=O)oc2ccccc21	-7%	9.2µM*	7%	2.1µM*	-4
COC/C=C/C1=CC2=CC(=O)C(C)(OC(=O)c3cnc4ccccc4n3)C(=O)C2=CN1Cc1ccccc1 (centres undefined)	-19%	?	-30%	16µM*	0
COc1ccc(Cl)cc1NC(=O)Cn1cc(C(=O)c2ccc(C)cc2)c(=O)c2ccc(C)nc21	·	?	·	23µM*	·
CCn1cc2c(n1)-c1c(oc(C(=O)Nc3ccc(Br)cc3F)c1C)CC2	·	?	·	21µM*	·
CC(C)(CNC(=O)c1cnn(-c2nccc(-c3ccccc3F)n2)c1C1CC1)N1CCOCC1	·	-14%[9.04 µM]	·	?	·
O=C(Nc1cccc2ncccc12)c1cccc(Br)c1	-1%	-6%	3%	-17%	10
Cc1ccc(B(O)O)cc1	·	?	·	-11%	·
CC(=O)Nc1ccc(-c2ccnc3c2CC(C)(C(=O)NCc2ccc(F)c(F)c2)O3)cc1 (centres undefined)	15µM*	5.8µM*	?	3.3µM*	46
Cc1ccc(C)c(NC(=O)CN(C)C(=O)c2cccc(S(=O)(=O)N3CCN(Cc4ccccc4)CC3)c2)c1	?	18µM*	21µM*	12µM*	-5
COc1ccc(/C=N/NC(=O)c2sccc2OCc2ccc(F)cc2)cc1OC	1%	16µM*	-6%	23µM*	10
c1ccc(-c2noc(-c3ccno3)n2)nc1	5%	2%	7%	-2%	40
CN1CCN(Cc2cccc(Oc3ccc(Cl)cc3)c2)CC1	-15%	29µM*	?	?	?
CC1(C)Cc2c(ccc3ccccc23)C(=O)N1	-17%	?	-17%	21µM*	?
